Laboratory results from PubChem BioAssay AID2061166 (Soto Lab, Mitchell Center for Alzheimers Disease and …, 2025).
“And” between values parts separate entries of the source, which are not always exact repeats. Equal entries are not always repeated. The source made the active and inactive calls.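 Rule for the calls: active = mean tau seeding fluorescence area under 1% of vehicle, meaning inhibition above a set limit; inactive = the rest.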

Each compound was assayed against Microtubule-associated protein tau (Homo sapiens) (UniProt P10636) (assay: inhibitors of seeded tau aggregation, primary screen, biochemical, seed amplification, ThT fluorescence (AID 2061166)). Conditions: Recombinant tau seeded by AD brain, ThT fluorescence AUC; at 100 µM; hits give high values.
Chain of Microtubule-associated protein tau (Homo sapiens) (P10636 whole entry, looked up): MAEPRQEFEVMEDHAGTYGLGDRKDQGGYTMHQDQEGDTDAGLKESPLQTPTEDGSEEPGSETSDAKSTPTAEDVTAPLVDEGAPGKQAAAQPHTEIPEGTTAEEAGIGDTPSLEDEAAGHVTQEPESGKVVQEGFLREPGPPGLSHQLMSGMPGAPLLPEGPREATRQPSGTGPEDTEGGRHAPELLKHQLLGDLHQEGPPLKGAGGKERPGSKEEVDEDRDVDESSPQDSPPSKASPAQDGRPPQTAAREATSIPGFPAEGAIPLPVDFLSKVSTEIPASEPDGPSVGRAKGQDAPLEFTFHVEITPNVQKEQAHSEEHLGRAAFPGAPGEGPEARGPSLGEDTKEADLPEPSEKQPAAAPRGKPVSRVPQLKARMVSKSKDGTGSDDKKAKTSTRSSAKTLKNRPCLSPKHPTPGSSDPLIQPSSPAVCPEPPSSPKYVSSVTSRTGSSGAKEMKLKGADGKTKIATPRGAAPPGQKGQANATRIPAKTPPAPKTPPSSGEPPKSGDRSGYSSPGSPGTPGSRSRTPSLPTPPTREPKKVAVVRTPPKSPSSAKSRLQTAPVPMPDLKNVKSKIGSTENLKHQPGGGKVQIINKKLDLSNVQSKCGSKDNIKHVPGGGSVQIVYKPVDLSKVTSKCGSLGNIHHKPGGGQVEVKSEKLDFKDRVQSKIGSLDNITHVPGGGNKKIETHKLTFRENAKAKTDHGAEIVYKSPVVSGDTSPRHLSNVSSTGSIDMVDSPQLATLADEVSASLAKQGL

For `CCOC(=O)C1=C(C)NC(C)=C(C(=O)OC)C1c1cccc(Cl)c1Cl` (configuration not stated), which inhibition is on record?
Its inhibition is 51.7% (inactive).

For `CC1(C)SC2C(NC(=O)C(N)c3ccc(O)cc3)C(=O)N2C1C(=O)O` (configuration not stated), which inhibition is on record?
Its inhibition is -6.81% (inactive).

For `CN(CCOc1ccc(CC2SC(=O)NC2=O)cc1)c1ccccn1` (configuration not stated), which inhibition is on record?
Its inhibition is -61% (inactive).

`Cc1ccc(Nc2c(F)cccc2Cl)c(CC(=O)O)c1` was tested. Which inhibition did it give?
The inhibition was 11.4% (inactive).

For `Nc1c2c(nc3ccccc13)CCCC2`, which inhibition is on record?
The inhibition was 20.6% (inactive).

With `CS(=O)(=O)c1ccc(C(=O)Nc2ccc(Cl)c(-c3ccccn3)c2)c(Cl)c1` as the compound, how does the inhibition read?
Its inhibition is 44% (inactive).

How did the inhibition turn out when `NC(=O)N1CCC(CC(=O)N2CCC(C3c4ncc(Br)cc4CCc4cc(Cl)cc(Br)c43)CC2)CC1` (configuration not stated) was run?
Its inhibition is 20.1% (inactive).

`COc1cc(C(C)=O)ccc1OCCCN1CCC(c2noc3cc(F)ccc23)CC1` was tested. Which inhibition did it give?
Its inhibition is -61.2% (inactive).

Which inhibition does the source give for `C#CCC(Cc1cnc2nc(N)nc(N)c2n1)c1ccc(C(=O)NC(CCC(=O)O)C(=O)O)cc1` (configuration not stated) here?
The inhibition was -3.35% (inactive).

`NC(=O)c1cn(Cc2c(F)cccc2F)nn1` was tested. Which inhibition did it give?
The inhibition was -11.5% (inactive).

With `CN(C)CC(c1ccc(O)cc1)C1(O)CCCCC1` (configuration not stated) as the compound, how does the inhibition read?
The inhibition was 15.1% (inactive).

`CCN(CC)CCCC(C)Nc1c2ccc(Cl)cc2nc2ccc(OC)cc12` (configuration not stated) was tested. Which inhibition did it give?
Its inhibition is 72.2% (inactive).

With `O=C(OC1CN2CCC1CC2)N1CCc2ccccc2C1c1ccccc1` (configuration not stated) as the compound, how does the inhibition read?
Its inhibition is -37.8% (inactive).

For `C#CC1(O)CCC2C3CCC4=Cc5oncc5CC4(C)C3CCC21C` (configuration not stated), which inhibition is on record?
The inhibition was 45.1% (inactive).

With `CCCNC1CCc2nc(N)sc2C1` (configuration not stated) as the compound, how does the inhibition read?
Its inhibition is 13.7% (inactive) and -33.7% (inactive).

How did the inhibition turn out when `CCc1nc(N)nc(N)c1-c1ccc(Cl)cc1` was run?
Its inhibition is -7.97% (inactive).

`CO/N=C(\C(=O)NC1C(=O)N2C(C(=O)[O-])=C(C[N+]3(C)CCCC3)CSC12)c1csc(N)n1` (configuration not stated) was tested. Which inhibition did it give?
Its inhibition is 53.1% (inactive).

With `C[N+](C)(C)CCO` as the compound, how does the inhibition read?
The inhibition was 13.4% (inactive).

`CCCCN1CCCCC1C(=O)Nc1c(C)cccc1C` (configuration not stated) was tested. Which inhibition did it give?
Its inhibition is 7.03% (inactive).

How did the inhibition turn out when `CC1OC(OCC2OC(Oc3c(-c4ccc(O)c(O)c4)oc4cc(O)cc(O)c4c3=O)C(O)C(O)C2O)C(O)C(O)C1O` (configuration not stated) was run?
Its inhibition is 28.7% (inactive).

How did the inhibition turn out when `CC1CCC2(C(=O)O)CCC3(C)C(=CCC4C5(C)CC(O)C(O)C(C)(CO)C5C(O)CC43C)C2C1C` (configuration not stated) was run?
Its inhibition is 31% (inactive).

For `Cc1c(N)c(=O)n(-c2ccccc2)n1C`, which inhibition is on record?
Its inhibition is 0.254% (inactive).

`Nc1cccc2c1CN(C1CCC(=O)NC1=O)C2=O` (configuration not stated) was tested. Which inhibition did it give?
The inhibition was 42.8% (inactive).

For `O=C(O)CCCc1ccccc1`, which inhibition is on record?
Its inhibition is 8.12% (inactive).

How did the inhibition turn out when `CCCCCCCCCC(=O)O` was run?
The inhibition was 0.189% (inactive).

Which inhibition does the source give for `COc1cc2nc(N(C)CCCNC(=O)C3CCCO3)nc(N)c2cc1OC` (configuration not stated) here?
Its inhibition is 17.4% (inactive).

With `CN(C)CCc1c[nH]c2ccc(Cn3cncn3)cc12` as the compound, how does the inhibition read?
The inhibition was -4.86% (inactive).

`Cc1nc2c([nH]1)CCN(C(=O)c1ccc(NC(=O)c3ccccc3-c3ccccc3)cc1)c1ccccc1-2` was tested. Which inhibition did it give?
Its inhibition is 6.08% (inactive).

Which inhibition does the source give for `CCN(C(=O)c1c(O)c2c(Cl)cccc2n(C)c1=O)c1ccccc1` here?
The inhibition was 20% (inactive).

With `O=C1C=C(NC(Cc2c[nH]c3ccccc23)C(=O)O)C(=O)c2ccccc21` (configuration not stated) as the compound, how does the inhibition read?
Its inhibition is 52.4% (inactive).

How did the inhibition turn out when `CN(C)CCCN1c2ccccc2Sc2ccccc21` was run?
Its inhibition is 13.2% (inactive).

How did the inhibition turn out when `CC1(C)CCC2(C(=O)O)CCC3(C)C(=CCC4C5(C)CCC(O)C(C)(CO)C5CCC43C)C2C1` (configuration not stated) was run?
Its inhibition is 65% (inactive).
